The structures appear in SMILES notation.

This is an account of results in ChEMBL document CHEMBL1157539, “Thousands of chemical starting points for antimalarial lead identification” (Nature, 2010).

The subject of the experiment is Plasmodium falciparum. As to the kind of experiment: GSK_TCMDC: Inhibition of Plasmodium falciparum 3D7 in whole red blood cells, using parasite LDH activity as an index of growth. Test compounds present at 2uM. The class given is functional.
`Nc1ccc(-c2nc3cc(C4=N[C@H]5CCCC[C@H]5N4)ccc3o2)cc1[N+](=O)[O-]`: the Inhibition stood at 95%. To `COC(=O)c1cccc(CNCc2cccc(-c3ccc(-c4nc5ccccc5[nH]4)cc3)c2)c1.O=C(O)C(F)(F)F` belongs 99%.

Regarding `Cc1cc2nc(-c3ccc(C(=O)NCCCc4ccccc4)cc3)[nH]c2cc1C`, the Inhibition came to 91%.

As to `Cc1ccccc1OCC(=O)Nc1ccc(-c2nc3cc4ccccc4cc3[nH]2)cc1`, the Inhibition is 100%. To `COc1cccc(CN2CCCN(Cc3cccc(NC(=O)c4ccc(-c5ccccc5)cc4)c3)CC2)c1.O=C(O)C(F)(F)F` belongs 86%. Then `Cc1cccc2nc(-c3ccc(-c4ccc(CN5CCC(CO)CC5)cc4)s3)[nH]c12.O=C(O)C(F)(F)F`, with 100%. `CC(=O)Nc1ccc(CN(Cc2ccc(OC(C)(C)C)cc2)Cc2ccc3c(c2)OCCO3)cc1` displayed an Inhibition of 91%. To `CC(=O)c1cccc2c(NC(=O)Nc3ccc4nccc(N5CCN(C)CC5)c4c3)cccc12.Cl` belongs 99%; to `O=C(Nc1ccc(C(=O)OCC(c2ccccc2)c2ccccc2)cc1)N[C@@H](Cc1ccc(O)cc1)C(=O)NC1CCN(Cc2ccc(O)cc2)C1.O=C(O)C(F)(F)F` (stereo not given in full), 96%. The compound `O=C(NCCc1cccc(Cl)c1Cl)c1ccc(N2CCN(c3ccncc3)CC2)nc1.O=C(O)C(F)(F)F` had an Inhibition of 100%. `COc1ccc(NC(=O)N2CCN(CCCCCNC(=O)/C=C/c3ccc(C(F)(F)F)cc3)CC2)cc1Cl`: the Inhibition worked out at 94%. `Cn1nc(-c2ccc(NC(=O)Nc3cc(C(F)(F)F)ccc3F)cc2)c2cnc(NCCCCN3CCCC3)nc21.O=C(O)C(F)(F)F` displayed an Inhibition of 98%. Then `Cc1cc(OCCCNC(=N)c2ccc3ccccc3c2)c(C(C)C)cc1Cl.Cc1ccc(S(=O)(=O)O)cc1`, with 95%; and `Cc1ccc(CCC(C)NCC(O)c2cccc(Cl)c2)cc1` (stereo not given), with 97%. Compound `O=C(Nc1cccc(F)c1)c1ccc(C(=O)NC2CCN(CC3CCCCC3)C2)cc1.O=C(O)C(F)(F)F` (stereo not given) gave an Inhibition of 96%. Take `CCN(CCCN1CCCCC1)c1cc(C)nc(Nc2ccc(Cl)cc2)n1.Cl`: the Inhibition amounted to 100%. `O=C(/C=C/c1ccc(Cl)c(Cl)c1)N1CCN(C(=O)Nc2ccc(F)c(Cl)c2)CC1` had an Inhibition of 97%.

With `CCN(CC)CCN(Cc1ccc(-c2ccc(C(F)(F)F)cc2)cc1)C(=O)Cn1c(CCc2ccc(F)c(F)c2F)nc(=O)c2cccnc21.O=C(O)C(O)C(O)C(=O)O`, the Inhibition is given as 89%. To `CCCCCCCc1ccc(-c2c(C)[nH]c(C)c(Cl)c2=O)cn1` belongs 99%; to `CCOC(=O)c1cn(CC)c2cc(N(C)CCc3ccc(OC)c(OC)c3)c(F)cc2c1=O.Cl`, 92%. To `CC(=O)Nc1cccc(CNc2cc(C)nc(Nc3ccc(C)cc3)n2)c1` belongs 82%; to `Cc1sc(N2CCCCC2)nc1C(=O)Nc1ccc(F)cc1C(F)(F)F.O=C(O)C(F)(F)F`, 86%. Consider `O=C(/C=C/c1ccc([N+](=O)[O-])cc1)N1CCC(NS(=O)(=O)c2cccc(C(F)(F)F)c2)CC1`, for which the Inhibition is on record as 94%. Then `CC(=O)Nc1ccc(C#Cc2ccc(-c3c(C)[nH]c(C)c(Cl)c3=O)cc2)cc1`, with 90%; and `O=C(NCC1CCN(Cc2ccc3c(c2)OCCO3)C1)c1cc(-c2ccccc2F)cs1.O=C(O)C(F)(F)F` (stereo not given), with 95%; and `CCOC(=O)c1nc(-c2cccnc2)[nH]c1NC(=S)NCc1ccccc1`, with 100%. `CCNc1cc(C(=O)N[C@@H](Cc2ccccc2)[C@H](O)CNC2CCC(C(C)(C)C)CC2)cc(N2CCCC2=O)c1` (stereo not given in full) registered an Inhibition of 98%. To `Cc1cc(-c2cc(Cl)ccc2Cl)no1` belongs 96%; to `CN1CCCc2ccc(NC(=O)Nc3ccc(Cl)c(Cl)c3)cc2C1`, 89%. Then `CCN(CC)CCN(Cc1ccc(-c2ccc(C(F)(F)F)cc2)cc1)C(=O)Cn1c(CCc2cccc(F)c2F)cc(=O)cc1-c1ccccc1`, with 94%; and `O=C(O)C(F)(F)F.O=S(=O)(NCCN1CCCC1)c1cccc(-c2cccc(CNCc3ccsc3)c2)c1`, with 100%.

Regarding `CC(C)[C@H](NC(=O)c1ccc(O)c(-c2cccc(C(F)(F)F)c2)c1)C(=O)NCCN1CCCCC1`, the Inhibition came to 99%.

Consider `COc1cccc(CNCC(C)(C)c2nc(-c3ccc(Cl)c(O)c3)c(-c3ccncc3)[nH]2)c1.Cl`, for which the Inhibition came to 100%.

`Cc1cc(N[C@@H](Cc2ccccc2)C(=O)NCc2cccc(F)c2)nc(NCC2CCCCC2)n1.O=C(O)C(F)(F)F`: the Inhibition is given as 100%. Take `CCN(CC)/C(=N/C(=N)Nc1ccc(Br)cc1)NCCCCCCN/C(=N\C(=N)Nc1ccc(Br)cc1)N(CC)CC`: the Inhibition is recorded as 96%. Regarding `CN1CCN(c2ccc(Nc3c4ccccc4nc4ccccc34)cc2)CC1`, the Inhibition was found to be 100%. `Cc1ccnc2nc(C(=O)Nc3cc(Cl)ccc3N3CCOCC3)nn12` registered an Inhibition of 84%.

`CC(C)(CN)c1nc(-c2ccc(Br)c(O)c2)c(-c2ccncc2)[nH]1.Cl` returned an Inhibition of 96%. To `CN1CCN(c2ccnc3ccc(NC(=O)Nc4ccc(Cl)c(Cl)c4)cc23)CC1` belongs 97%; to `O=S(=O)(Nc1cccc(CCN2CCC(N3CCCCC3)CC2)c1)c1ccc(Oc2ccccc2)nc1`, 99%.

Broadly, the Inhibition is the share of the control response that was lost under treatment. A lower Inhibition goes with a response near the control.
